The full data set covers some 7,900 targets. This sample favours those with a hit. About 0.6% of all pairs of compound and target were hits.
Experiments:
Assay in all cases: log2 fold change, soluble protein after heating vs DMSO (PISA); higher = thermal stabilisation; K562 cells, 10 uM, 30 min; active = over 0.2 and 3.5 SD of the protein, either way, in both replicates (recomputed)
[1] = compound: COC1=CC=C(C=C1)CN2C=CC3=C2C=C(C=C3)C(=O)NO
Procedure, shortened: (§1)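 Values are thermal stability changes relative to control samples and are taken from duplicates. They are stated as log2 fold changes. Before quantification by TMTpro 16plex LC-MS/MS with equalised channel sums, K562 cells at 2×10^6 cells/mL were treated with 10 μM compound for 30 min, heated in aliquots for 3 min across 48°C-58°C, pooled, extracted in PBS with 0.5% NP-40 at 4°C, and centrifuged at 21,000xg for 90 min to give the soluble supernatant.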

[2] = compound: CON(C)C(=O)N1N=C(c2cc(F)ccc2F)S[C@@]1(CCCN)c1ccccc1 [filanesib]
Procedure, shortened: as §1

[3] = compound: CO[C@H]1C[C@@H]2CC[C@@H](C)[C@@](O)(O2)C(=O)C(=O)N2CCCC[C@H]2C(=O)O[C@H]([C@H](C)C[C@@H]2CC[C@H](n3cnnn3)[C@H](OC)C2)CC(=O)[C@H](C)/C=C(\C)[C@@H](O)[C@@H](OC)C(=O)[C@H](C)C[C@H](C)/C=C/C=C/C=C/1C [zotarolimus]
Procedure, shortened: as §1

[4] = compound: COc1cc(C(=O)O)ccc1NC(=O)[C@@H]1N[C@@H](CC(C)(C)C)[C@](C#N)(c2ccc(Cl)cc2F)[C@H]1c1cccc(Cl)c1F [idasanutlin]
Procedure, shortened: as §1

[5] = compound: COc1cc(Nc2ncc3c(n2)-c2ccc(Cl)cc2C(c2c(F)cccc2OC)=NC3)ccc1C(=O)O [alisertib]
Procedure, shortened: as §1

[6] = compound: COc1cc2nc(-c3cc(F)ccc3O)nc(N[C@@H]3CNC[C@H]3C(C)(C)O)c2cc1OC
Procedure, shortened: as §1

[7] = compound: COc1cc2ncnc(Nc3ccc(F)c(Cl)c3)c2cc1OCCCN1CCOCC1 [gefitinib]
Procedure, shortened: as §1

[8] = compound: COc1cccc2cc(-c3nc([C@H]4CC[C@H](C(=O)O)CC4)n4ncnc(N)c34)[nH]c12
Procedure, shortened: as §1

[9] = compound: CS(=O)(=O)CCNCc1ccc(-c2ccc3ncnc(Nc4ccc(OCc5cccc(F)c5)c(Cl)c4)c3c2)o1 [lapatinib]
Procedure, shortened: as §1

[10] = compound: CS(=O)(=O)N1CCN(Cc2cc3nc(-c4cccc5[nH]ncc45)nc(N4CCOCC4)c3s2)CC1 [pictilisib]
Procedure, shortened: as §1

[11] = compound: CS(=O)(=O)c1ccc(-c2cnc(N)c(C(=O)Nc3ccccc3)n2)cc1
Procedure, shortened: as §1

[12] = compound: C[C@@H](Oc1cc(-c2cnn(C3CCNCC3)c2)cnc1N)c1c(Cl)ccc(F)c1Cl [crizotinib]
Procedure, shortened: as §1

[13] = compound: C[C@@H]1COCCN1C2=NC(=NC(=C2)C3(CC3)S(=O)(=O)C)C4=C5C=CNC5=CC=C4
Procedure, shortened: as §1

[14] = compound: C[C@H](C1=CC=C(C=C1)C(=O)NC2=C3C=CNC3=NC=C2)N
Procedure, shortened: as §1

[15] = compound: C[C@H](Nc1ncnc2nc[nH]c12)c1cc2cccc(Cl)c2c(=O)n1-c1ccccc1 [duvelisib]
Procedure, shortened: as §1

[16] = compound: Cc1cc(Nc2cc(CN3CCOCC3)c3nc(C)c(Cc4ccc(Cl)cc4F)n3n2)n[nH]1 [gandotinib]
Procedure, shortened: as §1

[17] = compound: Cc1cc(Nc2cc(N3CCN(C)CC3)nc(Sc3ccc(NC(=O)C4CC4)cc3)n2)n[nH]1 [tozasertib]
Procedure, shortened: as §1

[18] = compound: Cc1cc(SCc2sc(-c3ccc(C(F)(F)F)cc3)nc2C)ccc1OCC(=O)O
Procedure, shortened: as §1

[19] = compound: Cc1ccc(-n2nc(C(C)(C)C)cc2NC(=O)Nc2ccc(OCCN3CCOCC3)c3ccccc23)cc1 [doramapimod]
Procedure, shortened: as §1

[20] = compound: Cc1ccc(C(=O)N(CCCN)[C@@H](c2nc3cc(Cl)ccc3c(=O)n2Cc2ccccc2)C(C)C)cc1 [ispinesib]
Procedure, shortened: as §1

Measured: log2 fold change

UFD1 isoform 1 (UniProt Q92890)
active: [1] 0.225
inactive: [2] -0.033 | [3] -0.028 | [4] -0.043 | [5] -0.023 | [6] -0.052 | [7] -0.001 | [8] 0.033 | [9] 0.018 | [10] -0.037 | [11] -0.029 | [12] 0.004 | [13] -0.032 | [14] -0.022 | [15] 0.043 | [16] -0.099 | [17] -0.027 | [18] -0.04 | [19] 0.007 | [20] 0.036

WDR11 (UniProt Q9BZH6)
inactive: [1] -0.069 | [2] 0.027 | [3] -0.058 | [4] -0.124 | [5] -0.062 | [6] 0.104 | [7] -0.016 | [8] 0.094 | [9] -0.094 | [10] 0.094 | [11] -0.064 | [12] -0.007 | [13] 0.111 | [14] 0.059 | [15] 0.029 | [16] -0.291 | [17] -0.049 | [18] -0.051 | [19] 0.056 | [20] -0.133

VPS35L (UniProt Q7Z3J2)
Chain of UniProt Q7Z3J2 (Q7Z3J2 whole entry, looked up): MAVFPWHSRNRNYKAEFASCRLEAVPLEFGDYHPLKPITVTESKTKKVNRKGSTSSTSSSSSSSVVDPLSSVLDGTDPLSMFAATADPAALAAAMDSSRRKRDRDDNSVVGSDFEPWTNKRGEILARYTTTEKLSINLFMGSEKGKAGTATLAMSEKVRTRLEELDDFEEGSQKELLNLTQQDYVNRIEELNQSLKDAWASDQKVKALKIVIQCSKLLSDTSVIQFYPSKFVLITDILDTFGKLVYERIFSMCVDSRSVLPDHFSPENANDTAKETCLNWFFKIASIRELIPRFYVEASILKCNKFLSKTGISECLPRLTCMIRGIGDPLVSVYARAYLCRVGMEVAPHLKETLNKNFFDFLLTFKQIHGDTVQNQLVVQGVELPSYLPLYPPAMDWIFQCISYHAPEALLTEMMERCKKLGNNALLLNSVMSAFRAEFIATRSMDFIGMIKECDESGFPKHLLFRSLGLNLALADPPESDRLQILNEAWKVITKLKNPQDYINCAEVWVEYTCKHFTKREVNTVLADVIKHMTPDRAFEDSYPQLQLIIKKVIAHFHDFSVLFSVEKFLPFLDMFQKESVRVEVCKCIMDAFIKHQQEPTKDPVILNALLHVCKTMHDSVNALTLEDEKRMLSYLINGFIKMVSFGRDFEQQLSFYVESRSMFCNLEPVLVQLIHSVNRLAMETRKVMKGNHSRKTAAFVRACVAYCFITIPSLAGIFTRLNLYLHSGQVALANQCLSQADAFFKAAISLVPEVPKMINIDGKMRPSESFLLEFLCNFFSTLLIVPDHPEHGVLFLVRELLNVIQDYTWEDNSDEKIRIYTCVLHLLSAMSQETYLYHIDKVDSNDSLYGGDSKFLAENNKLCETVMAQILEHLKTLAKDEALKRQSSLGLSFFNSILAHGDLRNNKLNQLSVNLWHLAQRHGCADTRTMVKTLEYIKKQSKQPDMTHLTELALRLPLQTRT
inactive: [1] 0.028 | [2] 0.049 | [3] -0.016 | [4] -0.118 | [5] 0.041 | [6] 0.058 | [7] 0.059 | [8] -0.032 | [9] -0.05 | [10] 0.061 | [11] 0.054 | [12] -0.128 | [13] -0.043 | [14] 0.186 | [15] 0.033 | [16] 0 | [17] 0.026 | [18] 0.023 | [19] 0.02 | [20] -0.11

VPS28 (UniProt Q9UK41)
inactive: [1] -0.17 | [2] -0.061 | [3] 0.008 | [4] -0.076 | [5] 0.07 | [6] 0.038 | [7] 0.027 | [8] 0.033 | [9] 0.023 | [10] 0.059 | [11] 0.01 | [12] 0.051 | [13] 0.063 | [14] -0.091 | [15] 0.044 | [16] -0.055 | [17] 0 | [18] 0.096 | [19] 0.035 | [20] -0.041

TXN2 (UniProt Q99757)
Chain of UniProt Q99757 (Q99757 whole entry, looked up): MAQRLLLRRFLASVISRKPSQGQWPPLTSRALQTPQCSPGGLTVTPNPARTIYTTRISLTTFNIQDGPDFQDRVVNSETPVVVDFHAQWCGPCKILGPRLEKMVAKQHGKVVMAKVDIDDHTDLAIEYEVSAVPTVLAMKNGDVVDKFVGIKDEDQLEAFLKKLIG
active: [14] -0.317
inactive: [1] 0.039 | [2] 0.015 | [3] 0.211 | [4] 0.108 | [5] -0.19 | [6] -0.015 | [7] 0.042 | [8] -0.023 | [9] -0.078 | [10] -0.186 | [11] -0.001 | [12] 0.128 | [13] -0.047 | [15] 0.031 | [16] 0.105 | [17] 0.009 | [18] -0.026 | [19] -0.034 | [20] 0.028

XPO6 (UniProt Q96QU8)
Chain of UniProt Q96QU8 (Q96QU8 whole entry, looked up): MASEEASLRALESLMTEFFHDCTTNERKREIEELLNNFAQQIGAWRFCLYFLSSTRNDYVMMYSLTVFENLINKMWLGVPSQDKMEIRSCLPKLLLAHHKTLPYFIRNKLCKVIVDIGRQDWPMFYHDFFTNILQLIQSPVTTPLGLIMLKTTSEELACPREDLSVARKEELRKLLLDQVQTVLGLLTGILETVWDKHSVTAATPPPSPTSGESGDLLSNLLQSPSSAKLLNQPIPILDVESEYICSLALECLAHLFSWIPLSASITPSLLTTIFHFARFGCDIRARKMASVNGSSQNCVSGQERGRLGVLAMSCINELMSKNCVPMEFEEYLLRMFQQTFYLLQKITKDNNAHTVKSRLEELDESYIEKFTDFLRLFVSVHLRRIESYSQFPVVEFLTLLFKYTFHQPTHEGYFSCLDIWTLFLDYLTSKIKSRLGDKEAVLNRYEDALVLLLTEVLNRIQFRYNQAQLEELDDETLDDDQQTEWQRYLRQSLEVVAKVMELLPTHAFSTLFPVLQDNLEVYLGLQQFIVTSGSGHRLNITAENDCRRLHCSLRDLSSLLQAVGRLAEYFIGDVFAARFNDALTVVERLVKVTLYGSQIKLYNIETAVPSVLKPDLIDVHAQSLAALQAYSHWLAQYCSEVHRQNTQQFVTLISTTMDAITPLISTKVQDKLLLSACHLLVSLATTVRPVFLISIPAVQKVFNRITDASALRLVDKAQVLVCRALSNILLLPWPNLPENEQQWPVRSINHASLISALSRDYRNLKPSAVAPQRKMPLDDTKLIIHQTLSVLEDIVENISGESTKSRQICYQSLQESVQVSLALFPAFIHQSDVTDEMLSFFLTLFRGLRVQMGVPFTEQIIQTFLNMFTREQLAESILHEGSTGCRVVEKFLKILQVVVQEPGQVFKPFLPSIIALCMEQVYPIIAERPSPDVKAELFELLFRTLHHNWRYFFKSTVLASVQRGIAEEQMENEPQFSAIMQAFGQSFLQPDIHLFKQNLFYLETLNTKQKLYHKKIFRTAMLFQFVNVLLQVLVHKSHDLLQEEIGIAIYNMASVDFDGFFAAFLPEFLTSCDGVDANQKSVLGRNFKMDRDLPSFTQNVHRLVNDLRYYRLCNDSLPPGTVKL
inactive: [1] -0.453 | [2] -0.074 | [3] 0.047 | [4] -0.079 | [5] 0.171 | [6] 0.064 | [7] -0.029 | [8] -0.052 | [9] -0.055 | [10] -0.025 | [11] -0.033 | [12] 0.177 | [13] -0.277 | [14] 0.031 | [15] -0.001 | [16] 0.104 | [17] -0.011 | [18] 0.027 | [19] 0.179 | [20] 0

VTI1B (UniProt Q9UEU0)
inactive: [1] -0.089 | [2] -0.027 | [3] -0.063 | [4] -0.026 | [5] 0.046 | [6] 0 | [7] -0.023 | [8] 0.137 | [9] 0.002 | [10] 0.061 | [11] 0.022 | [12] -0.089 | [13] 0.025 | [14] 0.032 | [15] -0.045 | [16] 0.039 | [17] 0.005 | [18] -0.077 | [19] 0.084
active: [20] -0.41

VPS50 (UniProt Q96JG6)
inactive: [1] 0.023 | [2] -0.021 | [3] 0.028 | [4] -0.157 | [5] 0.019 | [6] 0.012 | [7] 0.007 | [8] -0.027 | [9] -0.006 | [10] -0.003 | [11] 0.012 | [12] -0.118 | [13] 0.044 | [14] 0.049 | [15] -0.017 | [16] -0.066 | [17] 0.01 | [18] 0.086 | [19] -0.032 | [20] -0.023

WDR37 isoform 2 (UniProt Q9Y2I8)
Chain of UniProt Q9Y2I8 (Q9Y2I8 whole entry, looked up): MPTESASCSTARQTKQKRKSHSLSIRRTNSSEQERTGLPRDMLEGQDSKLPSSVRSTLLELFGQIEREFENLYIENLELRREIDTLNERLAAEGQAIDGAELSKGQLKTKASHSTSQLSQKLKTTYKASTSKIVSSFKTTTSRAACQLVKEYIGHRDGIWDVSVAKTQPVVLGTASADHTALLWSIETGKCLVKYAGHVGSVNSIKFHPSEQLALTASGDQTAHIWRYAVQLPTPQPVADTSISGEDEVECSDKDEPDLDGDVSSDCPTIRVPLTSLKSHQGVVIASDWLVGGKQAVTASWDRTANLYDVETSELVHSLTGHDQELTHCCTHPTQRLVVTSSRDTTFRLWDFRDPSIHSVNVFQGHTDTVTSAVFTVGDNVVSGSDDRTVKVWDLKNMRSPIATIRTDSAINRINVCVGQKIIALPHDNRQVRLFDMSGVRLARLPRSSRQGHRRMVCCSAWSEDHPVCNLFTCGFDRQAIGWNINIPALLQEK
inactive: [1] 0.033 | [2] 0.117 | [3] -0.063 | [4] 0.081 | [5] -0.018 | [6] 0.034 | [7] -0.006 | [8] -0.029 | [9] 0.035 | [10] 0.046 | [11] 0.026 | [12] 0 | [13] 0.041 | [14] 0.11 | [15] -0.113 | [16] 0.069 | [17] 0.055 | [18] 0.15 | [19] 0.02 | [20] 0.055

UFL1 (UniProt O94874)
Chain of UniProt O94874 (O94874 whole entry, looked up): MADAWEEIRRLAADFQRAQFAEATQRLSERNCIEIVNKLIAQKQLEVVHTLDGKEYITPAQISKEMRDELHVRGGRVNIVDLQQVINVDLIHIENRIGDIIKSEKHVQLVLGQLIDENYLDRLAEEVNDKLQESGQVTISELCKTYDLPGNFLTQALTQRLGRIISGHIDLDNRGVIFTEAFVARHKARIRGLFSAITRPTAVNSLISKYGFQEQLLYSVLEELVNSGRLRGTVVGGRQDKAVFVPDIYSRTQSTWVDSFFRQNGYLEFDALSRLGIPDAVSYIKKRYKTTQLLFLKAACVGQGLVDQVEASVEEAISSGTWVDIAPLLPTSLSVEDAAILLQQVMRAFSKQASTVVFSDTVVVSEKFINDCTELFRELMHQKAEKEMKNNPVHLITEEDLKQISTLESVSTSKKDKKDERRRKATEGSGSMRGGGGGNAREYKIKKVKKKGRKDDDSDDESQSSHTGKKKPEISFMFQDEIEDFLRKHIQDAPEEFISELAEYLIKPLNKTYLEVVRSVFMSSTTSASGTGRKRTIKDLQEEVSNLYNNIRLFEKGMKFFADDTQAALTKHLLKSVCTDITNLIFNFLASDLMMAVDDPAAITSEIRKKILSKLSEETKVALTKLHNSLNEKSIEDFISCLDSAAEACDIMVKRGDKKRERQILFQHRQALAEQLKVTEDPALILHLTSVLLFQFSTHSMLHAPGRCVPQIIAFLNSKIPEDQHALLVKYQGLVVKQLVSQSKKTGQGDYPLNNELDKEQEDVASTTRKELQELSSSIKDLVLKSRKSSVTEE
inactive: [1] 0.029 | [2] -0.022 | [3] 0.025 | [4] -0.108 | [5] -0.074 | [6] 0.212 | [7] 0.003 | [8] -0.071 | [9] -0.017 | [10] 0.016 | [11] 0.05 | [12] -0.053 | [13] -0.043 | [14] 0.067 | [15] 0.005 | [16] -0.069 | [17] -0.016 | [18] 0.106 | [19] -0.02 | [20] -0.025

TMEM87B (UniProt Q96K49)
Chain of UniProt Q96K49 (Q96K49 whole entry, looked up): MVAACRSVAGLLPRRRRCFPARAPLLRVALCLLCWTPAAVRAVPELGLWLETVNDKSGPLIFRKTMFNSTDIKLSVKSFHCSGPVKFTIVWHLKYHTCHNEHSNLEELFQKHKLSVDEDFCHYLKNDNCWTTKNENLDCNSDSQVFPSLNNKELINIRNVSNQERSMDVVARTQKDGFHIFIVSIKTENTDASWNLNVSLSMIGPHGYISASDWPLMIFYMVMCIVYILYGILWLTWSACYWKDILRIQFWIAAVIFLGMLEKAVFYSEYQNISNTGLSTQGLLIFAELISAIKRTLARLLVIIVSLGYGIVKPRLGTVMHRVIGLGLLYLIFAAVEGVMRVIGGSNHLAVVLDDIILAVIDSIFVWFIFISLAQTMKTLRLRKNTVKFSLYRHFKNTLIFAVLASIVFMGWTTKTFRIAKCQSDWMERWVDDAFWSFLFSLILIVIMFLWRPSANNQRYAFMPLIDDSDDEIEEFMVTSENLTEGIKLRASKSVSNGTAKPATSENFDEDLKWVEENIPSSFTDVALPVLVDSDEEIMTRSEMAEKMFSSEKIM
inactive: [1] -0.064 | [2] -0.046 | [3] -0.108 | [4] -0.05 | [5] -0.133 | [6] -0.002 | [7] 0.063 | [8] 0.036 | [9] 0.026 | [10] 0.055 | [11] 0.01 | [12] -0.323 | [13] -0.063 | [14] -0.033 | [15] 0.101 | [16] -0.11 | [17] 0.07 | [18] 0.071 | [19] -0.059
active: [20] -0.406

XRCC6 (UniProt P12956)
Chain of UniProt P12956 (P12956 whole entry, looked up): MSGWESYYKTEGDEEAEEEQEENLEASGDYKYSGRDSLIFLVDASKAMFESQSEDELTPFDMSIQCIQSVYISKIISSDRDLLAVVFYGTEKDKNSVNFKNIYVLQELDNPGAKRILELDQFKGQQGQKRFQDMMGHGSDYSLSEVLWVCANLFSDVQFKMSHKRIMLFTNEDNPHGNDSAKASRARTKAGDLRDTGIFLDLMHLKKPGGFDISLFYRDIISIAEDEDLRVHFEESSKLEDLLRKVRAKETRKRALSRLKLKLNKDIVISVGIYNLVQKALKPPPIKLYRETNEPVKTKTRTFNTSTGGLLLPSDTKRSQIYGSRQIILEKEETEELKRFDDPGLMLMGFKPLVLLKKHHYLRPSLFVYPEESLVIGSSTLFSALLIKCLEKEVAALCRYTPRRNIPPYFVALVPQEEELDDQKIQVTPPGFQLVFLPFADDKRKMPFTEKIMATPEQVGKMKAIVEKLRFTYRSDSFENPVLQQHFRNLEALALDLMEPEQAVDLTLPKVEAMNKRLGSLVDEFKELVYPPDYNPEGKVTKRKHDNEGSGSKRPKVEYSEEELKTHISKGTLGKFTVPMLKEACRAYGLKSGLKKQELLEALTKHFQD
inactive: [1] 0.006 | [2] -0.021 | [3] 0.058 | [4] -0.059 | [5] -0.014 | [6] -0.097 | [7] -0.01 | [8] -0.008 | [9] 0.013 | [10] -0.024 | [11] 0.013 | [12] -0.064 | [13] 0.088 | [14] -0.042 | [15] 0.016 | [16] -0.149 | [17] 0.075 | [18] 0.091 | [19] -0.05 | [20] -0.039

TMEM223 (UniProt A0PJW6)
inactive: [1] -0.042 | [2] -0.109 | [3] 0.083 | [4] -0.112 | [5] -0.046 | [6] -0.147 | [7] -0.028 | [8] 0.038 | [9] 0.018 | [10] -0.007 | [11] -0.008 | [12] -0.045 | [13] 0.038 | [14] 0.002 | [15] 0.043 | [16] -0.14 | [17] 0.061 | [18] 0 | [19] 0.015
active: [20] -0.254

VWA8 (UniProt A3KMH1)
inactive: [1] -0.025 | [2] -0.052 | [3] -0.027 | [4] -0.119 | [5] -0.037 | [6] 0.006 | [7] 0.011 | [8] 0.077 | [9] 0 | [10] 0.01 | [11] 0.01 | [12] -0.058 | [13] 0.093 | [14] 0.025 | [15] 0.066 | [16] -0.038 | [17] -0.038 | [18] 0.094 | [19] -0.041 | [20] -0.221

TMEM70 (UniProt Q9BUB7)
Chain of UniProt Q9BUB7 (Q9BUB7 whole entry, looked up): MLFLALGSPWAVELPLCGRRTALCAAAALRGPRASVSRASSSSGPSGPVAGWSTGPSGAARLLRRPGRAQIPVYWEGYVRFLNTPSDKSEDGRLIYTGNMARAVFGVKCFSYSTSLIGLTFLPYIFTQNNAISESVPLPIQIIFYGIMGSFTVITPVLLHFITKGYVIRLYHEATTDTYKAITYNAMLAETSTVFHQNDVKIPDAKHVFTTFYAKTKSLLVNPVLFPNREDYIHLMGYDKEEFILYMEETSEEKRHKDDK
inactive: [1] -0.041 | [2] -0.157 | [3] -0.009 | [4] -0.016 | [5] 0.126 | [6] -0.118 | [7] -0.026 | [8] 0.106 | [9] -0.039 | [10] 0.059 | [11] 0.025 | [12] -0.096 | [13] 0.035 | [14] 0.002 | [15] -0.016 | [16] -0.08 | [17] -0.016 | [18] 0.087 | [19] -0.017 | [20] -0.243

UBAP1 isoform 4 (UniProt Q9NZ09)
inactive: [1] -0.018 | [2] 0.078 | [3] 0.045 | [4] -0.014 | [5] -0.034 | [6] -0.017 | [7] 0.088 | [8] -0.018 | [9] 0.23 | [10] -0.005 | [11] -0.003 | [12] -0.008 | [13] 0.07 | [14] 0.023 | [15] 0.052 | [16] 0.009 | [17] 0.399 | [18] 0.082 | [19] 0.044 | [20] -0.046
